Screens (PubChem)
Shown are actives, neighbours in structure and some others; about 2.4% of the full set was active somewhere.
TRAIL sens C8: caspase-8 TRAIL sensitization; actives 1% (n = 360,000); AID 624354; NB7+C8 cells + TRAIL, ATPlite viability luminescence; inhibition (viability loss, TRAIL sensitization), % at 10 µM;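 active means compounds causing at least 50% loss of cell viability in the single-dose screen, relative to plate controls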
HSF1 inhib: HSF1 inhibition; NIH3T3-HGL HSE-luciferase, MG132-induced, luminescence 8 h; stronger effect = lower value; activity change, negative = inhibition, % at 7.5 µM (by protocol); actives 0.77% (n = 300,000);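 active means more than half of replicate wells show activity change below -50%, luminescence cut by over half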;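 further: luciferase reports HSF-1 transcriptional activity via heat shock element; 0% = median of DMSO wells and -100% = zero luminescence signal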
STAT1 inh: reduces IFN-gamma driven STAT1 reporter signal; inhibition, % at 5.5 µM; AID 920; NIH 3T3 STAT1-luciferase reporter, luminescence; actives 0.35% (n = 200,000);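 active means inhibition above a set limit, the mean inhibition across all tested compounds plus 3 SD, cut at about 34% in these data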;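 further: 0% = IFN-gamma with DMSO and 100% = IFN-gamma with 300 µM nifuroxazide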
STAT3 inh: STAT3 signaling inhibition; U3A cells, IL-6 STAT3-luciferase reporter, luminescence; host cell line lacks STAT1; inhibition, % at 5.5 µM; actives 0.89% (n = 190,000); AID 862;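 active means inhibition above the mean inhibition across all screened compounds plus 3 SD, cut at about 44% in these data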;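 further: 0% = DMSO only wells and 100% = 100 µM nifuroxazide control wells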
HSP90 refold inh: inhibitors of HSP90 luciferase refolding in rabbit reticulocyte lysate. luciferase refolding luminescence, 3 h. inhibition, % at 5.6 µM. actives 0.91% (n = 290,000). AID 1789;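 active means inhibition above the screen-wide mean plus 3 SD, computed separately per campaign, cut at about 16% in these data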;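 further: 0% = DMSO wells and 100% = 60 µM geldanamycin wells; inhibitors lower the luminescence because luciferase stays unfolded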
PPC-1+TRAIL kill: compounds killing PPC-1 cancer cells with TRAIL present (potentiator screen, no TRAIL-free arm). PPC-1 cells + TRAIL, ATPLite viability luminescence. cell killing (% activity), % at 4 µM or 5 µM. actives 0.41% (n = 220,000). AID 1443;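 active means cell killing above 50% in the first pass at 4 µM, then a duplicate retest at 5 µM averaging 50% or more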;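 further: plate controls were cells with TRAIL plus DMSO for no effect and medium-only wells lacking cells for full effect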
An asterisk follows results filed as active.

What do the screens show for `Cc1c(-c2ccccc2)[n+](=O)c2c(n1[O-])CCC2`?
TRAIL sens C8: -7; HSF1 inhib: -87*; STAT1 inh: 3; STAT3 inh: 0; HSP90 refold inh: 3; PPC-1+TRAIL kill: -8

How did COc1ccc(C(=O)Nc2cccnc2)cc1 do in these assays?
TRAIL sens C8: 4; HSF1 inhib: 1; STAT1 inh: -10; STAT3 inh: 8; HSP90 refold inh: 1; PPC-1+TRAIL kill: 26

What do the screens show for `C=CCNC(=S)N/N=C/c1ccc(C(F)(F)F)cc1`?
TRAIL sens C8: 51*; HSF1 inhib: 1; STAT1 inh: 2; STAT3 inh: 20; HSP90 refold inh: 0; PPC-1+TRAIL kill: 13

How did CCN=c1scc(-c2ccccc2)n1/N=C/c1ccccn1 do in these assays?
TRAIL sens C8: 89*; HSF1 inhib: -10; STAT1 inh: -76; STAT3 inh: 45*; HSP90 refold inh: 12; PPC-1+TRAIL kill: 50

Results for CC(C)COc1ccc(CNC(=S)N/N=C/c2ccc([N+](=O)[O-])cc2)cc1 ?
TRAIL sens C8: -3; HSF1 inhib: 6; STAT1 inh: -5; STAT3 inh: 15; HSP90 refold inh: 5; PPC-1+TRAIL kill: 11

How did O=C(N/N=C/c1c(F)cccc1Cl)C1CC1 do in these assays?
TRAIL sens C8: -6; HSF1 inhib: 0; HSP90 refold inh: 2

How did O=C(Nc1nc2ccc(Cl)cc2s1)c1cccc(N2C(=O)CCC2=O)c1 do in these assays?
TRAIL sens C8: 38; HSF1 inhib: 9

What do the screens show for `CCC(NC(=O)Nc1nnc(C(F)(F)F)s1)(C(F)(F)F)C(F)(F)F`?
TRAIL sens C8: 44; HSF1 inhib: 1; STAT1 inh: 61*; STAT3 inh: 99*; HSP90 refold inh: -1; PPC-1+TRAIL kill: 41

Results for CC12CC(NC(=O)N1CCc1ccccc1)c1ccccc1O2 (centres undefined) ?
TRAIL sens C8: -7; HSF1 inhib: -4; STAT1 inh: 3; STAT3 inh: 21; HSP90 refold inh: 2; PPC-1+TRAIL kill: 3

How did O=C1c2cccc3c([N+](=O)[O-])ccc(c23)C(=O)N1c1ccccn1 do in these assays?
TRAIL sens C8: 51*; HSF1 inhib: -68*; STAT1 inh: 5; STAT3 inh: 4; HSP90 refold inh: 0; PPC-1+TRAIL kill: 4

How did O=[N+]([O-])c1cccc(C=NNc2ccc3ccccc3n2)c1O do in these assays?
TRAIL sens C8: 57*; HSF1 inhib: inconclusive

What do the screens show for `CC[C@H](C)C1OC(=O)[C@@H](C)[C@@H](CC)NC(=O)[C@H](C)N(C)C(=O)C(C)(C)C(=O)C(C)NC(=O)[C@H](Cc2ccc(OC)cc2)N(C)C(=O)[C@H](C(C)C)N(C)C(=O)CNC(=O)[C@H](CC(C)C)N(C)C(=O)CNC1=O` (some centres undefined)?
TRAIL sens C8: 55*

Results for C/C(=N/NC(=O)c1ccc(C)s1)c1ccncc1 ?
TRAIL sens C8: 4; HSF1 inhib: 3; HSP90 refold inh: -4

How did Cc1ccc(C(=O)N/N=C\c2cccc(OC(=O)c3cccc(F)c3)c2)cn1 do in these assays?
TRAIL sens C8: 54*; HSF1 inhib: -3; HSP90 refold inh: -4

What do the screens show for `Cc1ccc2sc(NC(=O)c3cccc(N4C(=O)CCC4=O)c3)nc2c1C`?
TRAIL sens C8: 17; HSF1 inhib: 9; HSP90 refold inh: -2

Results for COc1ccccc1C/C(N)=N/OC(=O)c1cccc([N+](=O)[O-])c1 ?
TRAIL sens C8: 76*; HSF1 inhib: 1; STAT1 inh: -4; STAT3 inh: 18; HSP90 refold inh: 0; PPC-1+TRAIL kill: 15

Results for O=C(NCc1ccccc1)C12CC3CC(CC(C3)C1)C2 ?
TRAIL sens C8: -6; HSF1 inhib: -4; STAT1 inh: -8; STAT3 inh: 4; HSP90 refold inh: 2; PPC-1+TRAIL kill: 8

Results for O=C(NC(=S)N1CCN(c2ccc(Cl)cc2[N+](=O)[O-])CC1)c1cccs1 ?
TRAIL sens C8: -6; HSF1 inhib: -66*; STAT1 inh: 0; STAT3 inh: -10; HSP90 refold inh: 2; PPC-1+TRAIL kill: 3

What do the screens show for `CC(C)CC(NC(=O)OCc1ccccc1)C(=O)NC(Cc1ccccc1)C(=O)CCl` (centres undefined)?
TRAIL sens C8: 90*

What do the screens show for `COC(=O)c1cc(S(=O)(=O)NCC2CCN(Cc3cccc(Cl)c3)CC2)c[nH]1`?
TRAIL sens C8: 7; HSF1 inhib: -4; HSP90 refold inh: -3

What do the screens show for `CCN1C(=O)/C(=C\c2ccc(-c3cccc(C(=O)OC)c3)o2)SC1=Nc1ccc(C(=O)O)cc1`?
HSF1 inhib: 1; HSP90 refold inh: -3

What do the screens show for `COc1ccccc1N1CCCSC1=Nc1ccccc1`?
TRAIL sens C8: -1

What do the screens show for `CCN(CC)c1ccc(NC(=O)Nc2ccccc2)cc1`?
TRAIL sens C8: 59*; HSF1 inhib: 19; HSP90 refold inh: 9

Results for CCN(CC)C(=O)[C@H]1C[C@H](CC(=O)NC/C=C(\C)CCC=C(C)C)C(=O)N2CCc3c([nH]c4cc(CCC(=O)N(C)C)ccc34)[C@]12C ?
TRAIL sens C8: -8

How did C[C@@H](c1ccccc1)N1C[C@H](COCc2ccccc2)Oc2cc(N3CCC[C@@H]3CO)ccc2S1(=O)=O do in these assays?
TRAIL sens C8: 5

How did N/C(CCS(=O)(=O)c1ccc(Cl)cc1)=N\OC(=O)c1ccccc1C(F)(F)F do in these assays?
TRAIL sens C8: 55*; HSF1 inhib: 3; HSP90 refold inh: -1; PPC-1+TRAIL kill: 31

Results for O=C(CCN1C(=O)CC1c1ccco1)N1CCOCC1 (centres undefined) ?
TRAIL sens C8: -9

How did O=C(COc1ccc(Cl)cc1Cl)Nc1ccccn1 do in these assays?
TRAIL sens C8: 94*; STAT1 inh: 89*; STAT3 inh: 111*; HSP90 refold inh: 87*; PPC-1+TRAIL kill: 23

What do the screens show for `O=C(/C(C=Nc1ccc(Br)cc1)=C(/O)c1ccco1)C(F)(F)F`?
TRAIL sens C8: 43; HSF1 inhib: 9; STAT1 inh: -72; STAT3 inh: 40; HSP90 refold inh: 1; PPC-1+TRAIL kill: 60*

How did CCOc1ccc(Nc2nc(N)nc(CN3CCN(c4ccccc4F)CC3)n2)cc1 do in these assays?
TRAIL sens C8: 3; HSF1 inhib: -12; STAT1 inh: 12; STAT3 inh: 18; HSP90 refold inh: 2; PPC-1+TRAIL kill: -8

Results for CC(=O)c1cccc(NS(=O)(=O)c2ccc(N/C=C\C(=O)c3ccc(C)cc3)cc2)c1 ?
TRAIL sens C8: 34; HSF1 inhib: 7; STAT1 inh: 14; STAT3 inh: 37; HSP90 refold inh: 4; PPC-1+TRAIL kill: 11

What do the screens show for `CC1(C(=O)NS(=O)(=O)C2CC2)CCN(C(=O)c2cc(F)cc(F)c2)C1` (centres undefined)?
TRAIL sens C8: -14

How did O=C(Nc1ccc2c(c1)CCC2)C1CCN(c2c3c(nc4ncnn24)CCC3)CC1 do in these assays?
TRAIL sens C8: 43; HSF1 inhib: -14; STAT1 inh: 28; STAT3 inh: 24; HSP90 refold inh: 2; PPC-1+TRAIL kill: 4

How did CCN(c1ccccc1)S(=O)(=O)c1cnc[nH]1 do in these assays?
TRAIL sens C8: 0; HSF1 inhib: -70*; STAT1 inh: -1; STAT3 inh: 5; HSP90 refold inh: 1; PPC-1+TRAIL kill: 32

What do the screens show for `COc1cccc(-c2c(-c3ccccc3OC)ncn2Cc2cccc(-c3ccccc3)c2)c1`?
TRAIL sens C8: -6
